Assay outcomes as filed in PubChem.
PLCg1 inh – inhibitors of human phospholipase C gamma1; P19174; inhibition, % at 12.2 µM; purified PLC-gamma1, fluorogenic substrate, fluorescence; 370,000 compounds, 0.84% hits; AID 720700; in the data active = inhibition above about 9.5%
PLCb3 inh – inhibitors of human phospholipase C beta3; Purified PLC-beta3, fluorogenic substrate, fluorescence; inhibition, % at 12.2 µM; AID 720704; 370,000 compounds, 0.18% hits
GC-A act – GC-A (human) enzyme activation; HEK293 GC-A cells, cGMP TR-FRET, EC30 ANP; 0% at EC30 ANP, 100% saturating ANP; 370,000 compounds, 0.14% hits; activation, % at 10 µM; in the data active = activation above about 40%
Target sequence (P16066 whole entry, looked up): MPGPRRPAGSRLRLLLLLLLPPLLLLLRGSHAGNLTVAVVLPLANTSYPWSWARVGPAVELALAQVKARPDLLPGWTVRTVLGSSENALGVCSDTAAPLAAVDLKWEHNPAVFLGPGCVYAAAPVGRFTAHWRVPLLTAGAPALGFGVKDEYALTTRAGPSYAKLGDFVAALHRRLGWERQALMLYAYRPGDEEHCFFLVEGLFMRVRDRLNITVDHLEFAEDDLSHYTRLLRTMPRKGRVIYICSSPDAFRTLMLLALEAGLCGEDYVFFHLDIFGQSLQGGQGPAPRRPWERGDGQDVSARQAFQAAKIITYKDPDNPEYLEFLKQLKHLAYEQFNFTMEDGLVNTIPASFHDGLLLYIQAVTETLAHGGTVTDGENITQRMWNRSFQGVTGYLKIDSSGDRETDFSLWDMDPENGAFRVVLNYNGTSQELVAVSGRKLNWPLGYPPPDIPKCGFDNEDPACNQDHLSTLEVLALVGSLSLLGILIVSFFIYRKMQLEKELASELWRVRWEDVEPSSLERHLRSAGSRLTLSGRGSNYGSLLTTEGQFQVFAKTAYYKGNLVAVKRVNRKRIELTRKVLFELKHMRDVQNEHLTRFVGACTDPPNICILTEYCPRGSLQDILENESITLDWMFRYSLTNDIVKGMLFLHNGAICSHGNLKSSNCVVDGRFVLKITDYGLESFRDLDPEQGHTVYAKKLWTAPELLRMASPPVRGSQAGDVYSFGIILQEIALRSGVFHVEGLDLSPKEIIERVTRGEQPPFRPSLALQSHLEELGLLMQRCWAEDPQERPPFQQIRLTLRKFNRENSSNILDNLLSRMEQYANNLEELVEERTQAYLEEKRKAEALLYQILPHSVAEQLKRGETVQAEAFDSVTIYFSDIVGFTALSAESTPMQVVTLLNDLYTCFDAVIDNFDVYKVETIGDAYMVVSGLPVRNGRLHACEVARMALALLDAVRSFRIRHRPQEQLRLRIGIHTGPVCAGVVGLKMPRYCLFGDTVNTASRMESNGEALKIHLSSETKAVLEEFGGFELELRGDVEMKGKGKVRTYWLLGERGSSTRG
NPR2 activator – GC-B (human) receptor activation. HEK293-GC-B cells, CNP EC30, cGMP TR-FRET; 0% at EC30 CNP, 100% saturating CNP. activation, % at 10 µM. 370,000 compounds, 0.11% hits;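 active = activation at 10 µM reaching about 35% in either raw or pattern-adjusted values, limit read from the data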
PLCgamma1 ctr – inhibits human PLC-gamma1 in PLC-beta3 counter-screen; purified PLC-gamma1, fluorogenic substrate, fluorescence; AID 743258; shares compounds with PLCg1 inh; 3,300 compounds, 3.1% hits; inhibition, % at 12.3 µM; in the data active = inhibition above about 9.5%
PLCb3 confirm – confirmation of human PLC-beta3 inhibitors; shares compounds with PLCg1 inh; purified PLC-beta3, fluorogenic substrate fluorescence; inhibition, % at 12.3 µM; 3,300 compounds, 1% hits
Hits are given with their value; - = inactive; . = not tested or not shown; ! = not confirmed by another sample. Sampled rows, rich in hits. Any-hit rate of the full collection: about 1.2%. Rule as the data show it, unless noted: active = inhibition above about 11%; inactive = the rest.

SMILES	PLCg1 inh	PLCb3 inh	GC-A act	NPR2 activator	PLCgamma1 ctr	PLCb3 confirm
COc1ccc(C(C)=O)cc1Cn1nnc(-c2ccccc2Br)n1	-	-	-	-	.	.
O=C(NC(=S)Nc1c(F)cc(F)cc1Br)c1ccc2c(c1)OCCO2	13	-	-	-	-	-
O=C(NCC(=O)N(CC1CCCO1)C(C(=O)NC1CCCCC1)c1ccc(F)cc1)c1ccco1 (stereo not drawn)	-	-	-	-	.	.
O=C(Nc1ccc2c(c1)OCO2)c1cccc(S(=O)(=O)N2CCCC2)c1	-	11	-	-	-	-
O=C(CSc1nc2ncccc2[nH]1)NCc1ccccc1	-	-	-	-	.	.
NC(=O)NOCc1ccc(Cl)cc1Cl	13	-	-	-	-	-
O=C(COC(=O)c1n[nH]c2ccccc12)Nc1ccc(S(=O)(=O)N2CCCC2)cc1	11	-	-	-	-	-
Cc1cc(C)n(CC(C)NCc2cn[nH]c2-c2ccc(C)c(C)c2)n1 (stereo not drawn)	-	-	-	-	.	.
O=C(COC(=O)c1n[nH]c2ccccc12)Nc1cccc(S(=O)(=O)N2CCOCC2)c1	-	-	-	-	.	.
c1ccc(Cc2cnc(N3CCN(Cc4ccc5c(c4)OCCO5)CC3)nc2)cc1	9.8	-	-	-	-	-
O=C1CC(N2CCN(c3ccccc3)CC2)C(=O)N1c1cccc(Cl)c1 (stereo not drawn)	-	-	-	-	.	.
CCOC(=O)c1[nH]c(C)c(C(=O)N2CCN(C(=O)c3ccco3)CC2)c1C	-	-	-	-	.	.
O=C(N/N=C/c1ccc([N+](=O)[O-])o1)C(O)c1ccccc1 (stereo not drawn)	-	-	-	-	.	.
CNC(=S)N/N=C/c1cn(Cc2c(F)cccc2Cl)c2ccccc12	-	-	-	-	.	.
CC(C)(C)OC(=O)NCc1ccc(CNC(=O)c2[nH]cnc2C(=O)N[C@@H](Cc2ccccc2)C(=O)OC(C)(C)C)cc1	9.5	-	-	-	-	-
CN1CCN(c2nc(NCCOC34CC5CC(CC(C5)C3)C4)nc(OCC(F)(F)F)n2)CC1	-	-	-	-	.	.
c1ccc(CCn2c(SCc3ccccc3)nnc2-c2ccncc2)cc1	9.9	-	-	-	-	-
C=CCn1c(SCc2cccc(OC)c2)nnc1-c1ccncc1	12	-	-	-	-	-
Cc1ccc(-c2csc(N(CC3CCCO3)C(=O)c3ccco3)n2)cc1 (stereo not drawn)	11	-	-	-	-	-
CCOc1ccc(Cc2nc(C)c(CC(=O)N3CCOCC3)c(=O)[nH]2)cc1	11	-	-	-	-	-
CC1C(c2ccccc2)OCCN1C(=S)NC(=O)c1ccccc1 (stereo not drawn)	-	15	-	-	-	-
CCCC(O)(CCC)C(=O)NNc1ccc(C)cc1	-	-	-	-	.	.
CCOc1ccc(N(CC(=O)NC2CCCC2)C(=O)CCCC(=O)Nc2ccccn2)cc1	-	15	-	-	-	-
O=C1NC(=O)c2cc(Oc3ccc([N+](=O)[O-])cc3)ccc21	11	11	-	-	-	-
COc1cccc(NC(=O)c2ccccc2Oc2ccccc2)c1	9.8	-	-	-	-	-
SMILES	PLCg1 inh	PLCb3 inh	GC-A act	NPR2 activator	PLCgamma1 ctr	PLCb3 confirm
CCCN1CCC(=O)N([C@H](CSc2ccccc2)CC(C)C)CC1	-	-	-	-	.	.
Cc1cc2oc(C(=O)NCc3ccncc3)c(C)c2cc1C	-	-	-	-	.	.
O=C(Nc1ccc2c(c1)OCCO2)C1CC(c2ccc(F)cc2)=NO1 (stereo not drawn)	-	-	-	-	.	.
O=C(O)C(O)(c1ccccc1)C(O)c1ccccc1 (stereo not drawn)	-	-	-	-	.	.
CCOc1ccc(Nc2nc(-c3cccnc3)cs2)cc1	12	-	-	-	-	-
CCN(CC)C(=O)Oc1ccc(Br)cc1C(=O)Nc1ccc(F)cc1F	9.7	-	-	-	-	-
CCc1nc2ccc(C(=O)NCc3ccccc3OC)cn2c1N(C=O)CCC(C)C	-	-	-	-	.	.
COc1cc(S(=O)(=O)N2CCN(c3ccccc3)CC2)ccc1Cl	10	-	-	-	-	-
Cn1[nH]c(=O)c2ccccc2c1=O	-	-	-	-	.	.
Cc1cc(Nc2cccc([N+](=O)[O-])c2)cc(=O)n1-c1cccc([N+](=O)[O-])c1	-	-	-	-	.	.
CC(C)(C)NC(=O)[C@@H]1C[C@@H]2CCCC[C@@H]2CN1C[C@@H](O)[C@H](Cc1ccccc1)NC(=O)[C@H](CC(N)=O)NC(=O)c1ccc2ccccc2n1	9.7!	-	-	-	-	-
Cc1c(O)ccc2c(CN3CCN(CCO)CC3)cc(=O)oc12	-	-	-	-	.	.
CCn1c(=O)n(CC(=O)Nc2ccc(F)cc2)c(=O)c2ccccc21	-	-	-	-	.	.
COc1ccc(CCNC(=O)C/C(C)=N/NC(=O)C2CCCCC2)cc1OC	-	-	-	-	.	.
CC(C)c1ccccc1NC(=O)Nc1ccc2c(c1)OCO2	12	-	-	-	9.7	-
O=C(CN1C2=NCCCN2c2ccccc21)c1ccc([N+](=O)[O-])cc1	9.6	-	-	-	-	-
O=C(N/C(=C\c1ccco1)C(=O)N1CCC(O)CC1)c1ccccc1	-	-	-	-	.	.
O=c1oc2ccc(NS(=O)(=O)c3cccc4cccnc34)cc2s1	10	-	-	-	-	-
O=C(O)CC(Cc1ccc(Cl)cc1)C(=O)Nc1cc(Cl)ccc1Cl (stereo not drawn)	12	-	-	-	-	-
COC(=O)CC(C(=O)Nc1cc(C(=O)OC)cc(C(=O)OC)c1)N1CCN(C)CC1 (stereo not drawn)	14	11	-	-	-	-
CCCCNC(=O)c1nc(-c2ccc(C(F)(F)F)cc2)oc1-c1ccccc1	-	-	-	-	.	.
O=C(/C=C/c1cccs1)Nc1ccc([N+](=O)[O-])cc1	12	-	-	-	-	-
COc1ccc(CSc2nc3ccccc3[nH]2)cc1	-	-	-	-	.	.
COc1ccc(C(CC(=O)N2CCCC2)c2ccc(F)cc2)cc1 (stereo not drawn)	11	-	-	-	-	-
COc1ccc(-c2ccc(NS(=O)(=O)c3cccc([N+](=O)[O-])c3)cc2)nn1	13	-	-	-	-	-
CC(C)NC(=S)N/N=C/c1cccs1	11	-	-	-	-	-
COc1ccc(NC(=O)CSCC(=O)Nc2ccccc2N2CCCCC2)cc1	-	-	-	-	.	.
O=C1CCCc2oc3ccc(NS(=O)(=O)c4cccc5cccnc45)cc3c21	-	-	-	-	.	.
CC(=O)Nc1cnc(NC(=O)c2cccc(F)c2)cc1C	-	11	-	-	-	-
